PubChem BioAssay AID2732 (Emory University Molecular Libraries Screening Center, 2010)
Hit rate of the full screen: of about 220,000 compounds, about 8,200 (3.7%) were called active. Only a selection was taken, and actives are over-represented in it overall. A number with no mark means an inactive call.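 How the source made its calls: active means compounds that reduced the stress-induced luciferase reporter signal by more than about 70% of percent inhibition (limit read from the data); inactive means the rest.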

assay: blockers of ER-stress CHOP reporter expression – cell-based, unfolded protein response, luciferase reporter, primary screen (AID 2732); conditions: CHO-K1 CHOP-promoter luciferase, tunicamycin-induced, 15-18 h; at 10 µM; hits give high values;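 further: 0% = tunicamycin plus vehicle and 100% = wells without tunicamycin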

Row | Compound | inhibition
1 | CN1CCN(c2ccc(CNS(=O)(=O)c3cccc(F)c3)cc2)CC1 | 9.01%
2 | O=C(Nc1sc2c(c1-c1nc3ccccc3[nH]1)CCCC2)C1CC1 | 80.4% (active)
3 | Cc1sc2nc(COC(=O)C(NC(=O)c3ccc(Cl)cc3Cl)C(C)C)[nH]c(=O)c2c1C (configuration not stated) | 95.4% (active)
4 | CCOC(=O)C1CCN(c2ncnc3c2oc2ccc(Br)cc23)CC1 | 21.9%
5 | Cc1cc(C)c(NC(=O)CN2C(=O)NC(Cc3ccccc3)C2=O)c(C)c1 (configuration not stated) | 11.3%
6 | COc1ccc(C(C)=O)cc1COc1ccc(Cl)c(C)c1 | 5.12%
7 | COC(=O)C1=C(N)Oc2cc(C)[nH]c(=O)c2C1c1ccc(Cl)cc1 (configuration not stated) | -8.98%
8 | Cn1cccc1/C=C1\SC(=O)N(CC(=O)Nc2ccc(F)cc2)C1=O | 72% (active)
9 | COCC(=O)N=Nc1c(O)[nH]c2ccccc12 | -14.7%
10 | O=c1c(/C=N/O)coc2ccc(Cl)cc12 | 3.04%
11 | CC(=O)NCc1ccc(S(=O)(=O)NC2CCN(Cc3ccccc3)CC2)cc1 | -10.7%
12 | CC1CCCN(Cc2nc3c(c(=O)n(C)c(=O)n3C)n2CC(=O)c2ccccc2)C1 (configuration not stated) | 3.62%
13 | CCOC(=O)c1ccc(NC(=O)Cn2cnc3cc(C)c(C)cc32)cc1 | 55.6%
14 | Cc1ccc(NC(=O)Nc2nnc(-c3ccncc3)s2)cc1 | 40.9%
15 | Cc1ccc(Nc2ccc(C(N)=O)cc2[N+](=O)[O-])cc1 | 21.8%
16 | NC(=O)CC(NC(=O)Cc1cccc2ccccc12)c1ccc(NCc2cc(F)ccc2F)c([N+](=O)[O-])c1 (configuration not stated) | 99.3% (active)
17 | N#C/C(=C\N1CCOCC1)S(=O)(=O)c1ccc(Cl)cc1 | 21.5%
18 | Cc1ccc(C(=O)NCC(=O)OCC(=O)Nc2cccc(S(=O)(=O)N3CCCC3)c2)cc1C | -17.8%
19 | CCOC(=O)CNC(=O)CSc1nc2cccnc2n1CC | 5.31%
20 | Clc1cccc(N=C2NN=C(c3ccc4c(c3)OCCO4)CS2)c1 | 10.5%
21 | O=C(N/N=C\c1cc(Br)c(Br)o1)C1COc2ccccc2O1 (configuration not stated) | 6.22%
22 | COc1cc(C)c(Cl)cc1S(=O)(=O)n1ccnc1 | 14.6%
23 | Cc1cccc(S(=O)(=O)CC(=O)Nc2nc(-c3ccccc3)cs2)c1 | -8.42%
24 | CC(C)(C)C(=O)c1cnc(Nc2ccccc2)s1 | 4%

Row | Compound | inhibition
25 | COc1ccc(-c2nc(CS(=O)CC(=O)NCc3ccccn3)c(C)o2)cc1 (configuration not stated) | 7.53%
26 | Cc1cc(C(=O)NCCc2ccc(Cl)cc2)n(-c2ccccc2)n1 | 16.9%
27 | Cc1cc(C)n(CC(C)NCc2c(C(=O)N3CCOCC3)nc3c(C)cccn23)n1 (configuration not stated) | 11.3%
28 | CC1CCN(c2ccc([N+](=O)[O-])c(SCCO)c2)CC1 | 7.43%
29 | CCCc1ccc(-c2csc(NC(=O)Cc3cccs3)n2)cc1 | 12.1%
30 | COc1cc(/C=N\NC(=O)CNC(=O)c2cccc([N+](=O)[O-])c2)ccc1O | 8.27%
31 | O=C(C[n+]1ccc2c(c1)nnn2-c1ccccc1)c1ccc(Cl)cc1 | 34.6%
32 | S=c1[nH]nc(-c2cccnc2)n1/N=C/C(Cl)=C\c1ccccc1 | -39.3%
33 | Cc1nn(-c2ccccc2)c(=O)c2noc(C)c12 | 1.49%
34 | Oc1[nH]c2ccc(Br)cc2c1N=Nc1nn[nH]n1 | -5.13%
35 | CCn1c(SCC(=O)Nc2nc3ccc(OC)cc3s2)nnc1-c1ccoc1C | 14.3%
36 | CCOc1ccc(N2C(=O)CC(N(O)c3ccccc3)C2=O)cc1 (configuration not stated) | -34%
37 | CC1(C)C2CCC1(C)C(OC(=O)c1ccc(O)cc1)C2 (configuration not stated) | 77.6% (active)
38 | COc1ccc(SC[C@H](Cc2ccccc2)N2CCN(CCc3ccccc3)CCC2=O)cc1 | 26.9%
39 | COc1ccc(/C=C/C(=O)Nc2ccc(C)cc2)cc1S(=O)(=O)N1CCOCC1 | -1.01%
40 | CCOn1c(SC(C)C)nc2ccccc2c1=O | -9.05%
41 | CC(=O)N1CCN(C(=O)Nc2cccc(C(F)(F)F)c2)CC1 | 26.5%
42 | COC(=O)c1cc(S(=O)(=O)N2CCC(C(N)=O)CC2)oc1C | 4.8%
43 | CC(=O)Nc1nc2ccccc2n1Cc1ccc(C)cc1 | -14.1%
44 | COC(=O)c1cc(C(=O)CSc2nc(C)cc(C)n2)ccc1O | 5.39%
45 | Cc1nn(-c2ccccc2)c(C)c1C(=O)OCC(=O)NC(=O)NC1CCCCC1 | 71.2% (active)
46 | C(=N\Nc1ccc2ccccc2n1)/c1ccc2c(c1)OCO2 | 71% (active)
47 | C/C(=N/Nc1nc(-c2ccccc2)c(CC(=O)O)s1)c1ccccc1 | -18.2%
